These results are taken from PubChem BioAssay (NCI).

The panel holds about 83,000 compounds, 20% with a hit somewhere; the sample as a whole holds those more often.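 For each line, cells grew in 96-well plates with the test compound present at a single concentration for 48 hours.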 Values without a mark were called inactive. Calls of active or inactive are those of the source. How the source made its calls: active means growth percent below 10; inactive means the rest.

Among the test systems are HCT-15 colon; HT29 colon; SNB-75 CNS; SNB-19 CNS; U251 CNS; PC-3 prostate; SK-MEL-5 melanoma; UACC-62 melanoma; LOX IMVI melanoma; SK-MEL-28 melanoma; SK-MEL-2 melanoma; EKVX NSCLC; SN12C renal; UO-31 renal; TK-10 renal; ACHN renal; CAKI-1 renal; A498 renal; CCRF-CEM leukemia; MOLT-4 leukemia.
Holding throughout (experiment): NCI-60 one-dose screen, 48 h (100 = growth as untreated, 0 = no growth, -100 = all killed)
Settings in all cases: 10 µM

With `CCOc1ccc(Nc2nc3ccccc3nc2Nc2ccc(OCC)cc2)cc1`, the growth with HCT-15 colon was 26.8%; in the test on HT29 colon, 27.9%; with SNB-75 CNS, 90.9%; in the test on SNB-19 CNS, 39.7%; with U251 CNS, 32.3%; in the test with PC-3 prostate, 19.8%. The growth is 81.6% in the test with SK-MEL-5 melanoma; 73.3% in the test with UACC-62 melanoma; 83.8% in the test on LOX IMVI melanoma; 99% in the test with SK-MEL-28 melanoma; 89% with SK-MEL-2 melanoma; 46.6% in the test on EKVX NSCLC. Further, the growth in the test on SN12C renal was 54.7%; in the test on UO-31 renal, 54.9%; with TK-10 renal, 72%; in the test with ACHN renal, 52.9%; in the test with CAKI-1 renal, 51.4%; in the test with A498 renal, 69.1%. Besides, the figures for the growth in the test on CCRF-CEM leukemia and in the test with MOLT-4 leukemia were 23.7% and 9.99% (active), respectively.
In the case of `COc1cccc(-c2ccc(/C=N/NC(=O)c3[nH]c4ccc(Br)cc4c3-c3ccccc3)o2)c1`, the growth with HCT-15 colon was 1.34% (active); with HT29 colon, -9.03% (active); in the test on SNB-75 CNS, 31%; in the test on SNB-19 CNS, 40.3%; in the test with U251 CNS, 7.57% (active); in the test with PC-3 prostate, 20.2%. For the same molecule, the growth in the test with SK-MEL-5 melanoma was -0.615% (active); in the test with UACC-62 melanoma, 28.8%; in the test on LOX IMVI melanoma, 12.3%; in the test on SK-MEL-28 melanoma, 42.5%; in the test on SK-MEL-2 melanoma it was 19.2%; with EKVX NSCLC, 50.1%. Moreover, the growth was 5.67% (active) in the test on SN12C renal; 39.2% in the test with UO-31 renal; 70.4% in the test with TK-10 renal; 22.3% in the test with ACHN renal; 26% in the test on CAKI-1 renal; 72.5% with A498 renal. Besides, the growth was -5.45% (active) with CCRF-CEM leukemia and 1.31% (active) with MOLT-4 leukemia.
As for `Cc1cc(C)nc(/N=C(\N)Nc2ccc(S(=O)(=O)Nc3nc(C)cc(C)n3)cc2)n1`, the growth in the test on HCT-15 colon was 104%; in the test with HT29 colon it was 116%; in the test with SNB-75 CNS, 78%; with SNB-19 CNS, 102%; in the test on U251 CNS, 106%; with PC-3 prostate, 105%. Besides, the growth is 102% with SK-MEL-5 melanoma; 100% in the test on UACC-62 melanoma; 98.6% in the test on LOX IMVI melanoma; 106% in the test on SK-MEL-28 melanoma; 107% in the test with SK-MEL-2 melanoma; 104% in the test on EKVX NSCLC. The growth was 111% with SN12C renal; 85% with UO-31 renal; 105% in the test with TK-10 renal; 115% in the test with ACHN renal; 100% in the test on CAKI-1 renal; 112% with A498 renal. For the same molecule, the growth in the test with CCRF-CEM leukemia is 96.2%; with MOLT-4 leukemia it was 104%.
In the case of `COc1ccc(N(C)c2cc(C#N)nc3ccccc23)cc1N`, the growth in the test on HCT-15 colon is 0.224% (active); in the test on HT29 colon, -22.1% (active); in the test on SNB-75 CNS, 15.3%; in the test with SNB-19 CNS it was 12.2%; in the test on U251 CNS, 9.78% (active); with PC-3 prostate, 30.3%. For the same molecule, the growth in the test with SK-MEL-5 melanoma was -47.7% (active); with UACC-62 melanoma, 23.5%; with LOX IMVI melanoma it was 15%; in the test with SK-MEL-28 melanoma, 56.3%; with SK-MEL-2 melanoma, 4.88% (active); in the test with EKVX NSCLC, 20.5%. For the same molecule, the growth with SN12C renal was 5.85% (active); in the test on UO-31 renal it was 20.6%; in the test with TK-10 renal it was 76.7%; in the test on ACHN renal, 23.5%; in the test on CAKI-1 renal it was 26.1%; in the test on A498 renal, 113%. The growth is 5.77% (active) in the test with CCRF-CEM leukemia and 15.4% in the test on MOLT-4 leukemia.
For `N#Cc1c(-c2ccc(F)cc2)nc(SCc2ccc(F)cc2)nc1N1CCOCC1`, the growth is 79.9% in the test on HCT-15 colon; 92.9% in the test on HT29 colon; -17.5% (active) with SNB-75 CNS; 43.7% with SNB-19 CNS; 47.1% in the test with U251 CNS; 71.6% with PC-3 prostate. The growth in the test with SK-MEL-5 melanoma was 74.3%; in the test with UACC-62 melanoma it was 69.3%; in the test with LOX IMVI melanoma, 76.4%; in the test with SK-MEL-28 melanoma it was 85.8%; in the test on SK-MEL-2 melanoma, 78.7%; with EKVX NSCLC it was 60.1%. Moreover, the growth is 72.9% in the test with SN12C renal; 86% in the test on UO-31 renal; 77.6% with TK-10 renal; 46.7% in the test with ACHN renal; 30.7% in the test with CAKI-1 renal; 71.9% with A498 renal. The results for the growth with CCRF-CEM leukemia and in the test on MOLT-4 leukemia were 87.1% and 91.6%, respectively.
In the case of `COC1=C[C@@]23CCC(=O)N2CCc2cc4c(cc2[C@H]3[C@H]1OC(=O)C(C)(C)O)OCO4`, the growth was 97.5% in the test on HCT-15 colon; 106% in the test with HT29 colon; 74.1% with SNB-75 CNS; 94.1% with SNB-19 CNS; 104% with U251 CNS; 92.1% in the test with PC-3 prostate. In addition, the growth in the test on SK-MEL-5 melanoma is 99.3%; in the test on UACC-62 melanoma it was 89.1%; in the test on LOX IMVI melanoma, 96.6%; in the test with SK-MEL-28 melanoma it was 105%; in the test on SK-MEL-2 melanoma, 104%; in the test on EKVX NSCLC it was 97.2%. Also, the growth is 96.5% in the test with SN12C renal; 87.5% in the test on UO-31 renal; 97.7% with TK-10 renal; 103% in the test with ACHN renal; 95.6% in the test on CAKI-1 renal; 108% with A498 renal. Besides, the growth in the test with CCRF-CEM leukemia was 99.3%; in the test with MOLT-4 leukemia, 86.7%.
On to `CCCSc1nc(NC2CC2)c(C#N)c(-c2ccc(OC)cc2)n1`, for which the growth is 95.4% with HCT-15 colon; 90.1% in the test on HT29 colon; 103% in the test on SNB-75 CNS; 70.3% in the test on SNB-19 CNS; 87.4% with U251 CNS; 95.3% in the test with PC-3 prostate. In addition, the growth was 98.2% with SK-MEL-5 melanoma; 83.7% in the test on UACC-62 melanoma; 93.9% in the test on LOX IMVI melanoma; 118% in the test with SK-MEL-28 melanoma; 118% in the test on SK-MEL-2 melanoma; 101% in the test on EKVX NSCLC. Besides, the growth in the test with SN12C renal is 91.9%; with UO-31 renal it was 93.6%; in the test on TK-10 renal, 106%; with ACHN renal it was 85.2%; in the test on CAKI-1 renal, 86.9%; with A498 renal, 100%. Besides, the values for the growth in the test on CCRF-CEM leukemia and with MOLT-4 leukemia were 97.1% and 100%, respectively.
For the molecule `CN1CCN(c2ccc(C(=O)/C=C/c3ccc(C#N)cc3)cc2)CC1`, the growth in the test with HCT-15 colon is 33.6%; in the test with HT29 colon, 35.4%; with SNB-75 CNS, 94.2%; in the test on SNB-19 CNS it was 79.3%; with U251 CNS, 49.9%; with PC-3 prostate it was 94.7%. Moreover, the growth with SK-MEL-5 melanoma is 83.9%; with UACC-62 melanoma, 79.9%; with LOX IMVI melanoma, 16.7%; in the test with SK-MEL-28 melanoma, 108%; in the test with SK-MEL-2 melanoma it was 104%; with EKVX NSCLC it was 82%. In addition, the growth with SN12C renal was 73.8%; with UO-31 renal, 61.8%; in the test with TK-10 renal it was 102%; in the test with ACHN renal, 83.5%; in the test with CAKI-1 renal it was 63.8%; in the test on A498 renal, 103%. Besides, the figures for the growth in the test with CCRF-CEM leukemia and in the test with MOLT-4 leukemia were 65.9% and 90.5%, respectively.
